Screening data deposited in PubChem BioAssay by National Center for Advancing Translational Sciences (NCATS).
Compounds with a hit are over-represented: about 3.1% of the library has one in this group of screens.
VDR inh: vitamin D3 receptor (human) inhibition | P11473 | VDR-SRC2-3 peptide fluorescence polarization, 2 h | Potency, µM, for inactives: max response, negative = inhibition, hits mostly inhibitors | hit rate 0.93% among 400,000 | AID 504847; also: potency is read from the fitted curve at half-maximal effect
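Inhibition of the VDR/SRC2-3 peptide interaction is quantified by fluorescence polarization. Compounds (23 nl, pintool) incubate with the reagents for 2 hours at ambient room temperature.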
GCN5L2 inh: GCN5L2 (KAT2A) acetyltransferase inhibition. Q92830. GCN5L2 HAT assay, ThioGlo1 CoA-SH fluorescence. Potency, µM (series often up to 58.9 µM), inactives show top-dose activity change, negative = inhibition, usual class: inhibitors. hit rate 0.21% among 390,000. AID 504327; also: potency is read from the fitted curve at half-maximal effect
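Titration-based screen in which CoA formation is detected via maleimide probe ThioGlo1 (50uM) turning fluorescent on thiol reaction; substrates H3(1-25) 75uM and acetyl-CoA 70uM, GCN5L2 20nM, 20 min incubation at room temperature.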
GLS inhibitor: inhibitors of human glutaminase (GLS) | O94925 | GLS enzymatic activity, qHTS titration | Potency, µM (top dose mostly 45.5 µM), inactives show at the highest dose activity change, negative = inhibition, actives largely listed as inhibitors | hit rate 0.21% among 410,000 | AID 624170; also: potency is read from the fitted curve at half-maximal effect
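hKGA in 45 mM KH2PO4 (pH 8.2), 0.02% Tween-20 with compound, then 1mM L-Glutamine (stock as added) plus glutamate oxidase/HRP/Amplex red coupling mix. Fluorescence read initially and after 30 min at RT; signal change reflects glutamate formation.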
PI4K2A block: inhibitors of human PI4K2A. AID 1346378. Q9BTU6. hit rate 0.13% among 420,000. purified PI4K2A, ADP-Glo luminescence, 1 h; active compounds read low. activity change, negative = inhibition, % at 76.9 µM; in the data active = activity change below about -50%; inconclusive = mostly about -30% to -49%;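 also: -100% = wells without enzyme as full effect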
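ADP-Glo luminescence measured ADP generated by PI4K2A enzyme (4 ug/mL before mixing) with 1.2 mM PI substrate (pre-mix) and 300 microM ATP (pre-mix). Tris pH7.5 buffer with MgCl2, Triton X-100; 1 h reaction at ambient temperature.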
PLK1 PBD inh: PLK1 (human) polo-box domain binding inhibition. P53350. Plk1 PBD binding of FITC phosphopeptide, fluorescence polarization. Potency, µM, without a hit: max response, negative = inhibition, usual class: inhibitors. hit rate 2.8% among 360,000; also: potency is read from the fitted curve at half-maximal effect; series mostly up to about 57 µM; nearly all actives have a fitted effect of over 65% in size
Starred values were filed as active, the others as inactive; ? = inconclusive; . = not tested or not shown. Unless noted, calls follow the shape of the dose curve; as a rule, active = well fitted curve in the direction sought with a large enough effect; inconclusive = small, poorly fitted or top-dose-only effect, or another doubt; inactive = no such curve, though single readings can be large; an effect the other way counts as inactive or inconclusive. Unless noted, % is scaled to controls: 0 for no effect and ±100 for the full control effect.

SMILES	VDR inh	GCN5L2 inh	GLS inhibitor	PI4K2A block	PLK1 PBD inh
COc1ccccc1CNC(=O)CCCN1C(=O)CSc2c1c(C)nn2-c1ccccc1	16.5%	-1.7%	0.0%	2.8	.
Cc1ccccc1OCC(=O)NCC(=O)OCC(=O)c1ccc(F)cc1	-16.5%	.	.	.	.
CCC(C)Sc1nc2c(c(=O)[nH]c(=O)n2C)n1CC(O)COc1ccccc1C (centres undefined)	15.5%	-15.1%	-18.6%	-10.3	10.6µM*
O=C1C(Cl)=C(Nc2cccc(O)c2)C(=O)N1Cc1ccccc1	3.2%	-9.7%	-18.7%	-1.0	26.7µM*
O=C1CC(=O)N(CCc2ccccc2)C(=O)N1CCc1ccccc1	-21.1%	-26.1%	14.7%	-65.0*	-0.8%
COCC(=O)N[C@@H]1C[C@@H]2O[C@H](CO)CC[C@@H]2O[C@@H]1CCc1ccc(-c2ccccc2)cc1	.	.	.	-1.5	.
Cc1ccc(C(=O)Nc2cc3cc(Cl)ccc3oc2=O)cc1	-7.5%	-5.0%	-11.4%	4.1	.
CN1CCN(c2ccc(S(=O)(=O)N3CCCCC3)cc2NC(=O)c2ccc3ccccc3c2)CC1	-7.6%	-9.4%	12.4%	1.7	-2.8%
CC1(C)Cc2ccccc2C(COc2ccccc2)=N1	-18.9%	-17.1%	68.0%	-1.6	26.7µM*
CCOc1cccc(C2C=C(c3ccc4c(c3)OCO4)NC(c3ccc(Br)cc3)N2)c1O (centres undefined)	-20.8%	.	.	.	.
CCCn1c(NC(=O)c2ccccc2)nc(Cc2ccccc2)c1Cc1ccccc1	.	.	.	1.0	.
CCNC(=O)COc1ccc(/C=C2\COc3ccccc3C2=O)cc1OC	35.5µM*	-5.7%	-0.4%	-1.9	-22.3%
CC(=O)OCC1=C(C(=O)O)N2C(=O)C(NC(=O)c3ccc(COc4cccc(Cl)c4Cl)o3)C2SC1 (centres undefined)	25.1µM*	?	-18.0%	-3.3	?
CCOc1ccccc1NC(=S)/C(=C(\[O-])c1ccc2c(c1)OCCO2)[n+]1ccc(CC)cc1	44.4%	0.1%	7.7%	-8.5	21.2µM*
c1ccc2c(N3CCOCC3)nc(-c3ccoc3)nc2c1	?	-13.3%	.	.	.
COc1ccc2c(c1)CCCN2C(=O)C1CCCN(S(=O)(=O)c2ccc(C(C)(C)C)cc2)C1 (centres undefined)	.	.	.	-5.9	.
N#CCN(CC#N)C(=O)C1c2ccccc2Oc2ccccc21	-14.8%	-2.2%	64.8%	2.1	23.8µM*
CN(C1CCCCC1)S(=O)(=O)c1ccc(Cl)c(C(=O)O)c1	?	-0.9%	11.3%	-3.1	18.9µM*
CC(C)C[C@@H]1COc2cc(Br)ccc2S(=O)(=O)N1Cc1cn(Cc2ccco2)nn1	.	.	.	-4.9	.
CCOC(=O)CSC(=S)NC(=O)c1ccc(OC)cc1	?	70.2%	16.8%	2.9	2.99µM*
Cc1ccc2c(c1)C(=O)C(=O)N2CCOc1ccccc1	79.4µM*	-5.6%	-14.2%	29.5	-13.5%
Cc1nc2c(C(=O)NCCc3ccccc3)c[nH]n2c(=O)c1Cc1ccc(F)cc1Cl	?	?	3.1%	5.6	.
N#CC(C#N)=C1C=C2C=C(N3CCOCC3)CCC2CC1 (centres undefined)	70.8µM*	2.4%	-7.8%	-2.1	51.9%
COc1ccccc1CNC(=O)C(C)n1nc(C)n2c(cc3occc32)c1=O (centres undefined)	?	-2.7%	5.7%	-1.6	26.7µM*
CC[C@]1(c2cccc(C)c2)C(=O)N(C(=O)OC)N1C(=O)OC	?	3.8%	22.1%	-0.2	11.9µM*
SMILES	VDR inh	GCN5L2 inh	GLS inhibitor	PI4K2A block	PLK1 PBD inh
CCN(C(=O)CN1C(=O)COc2ccc(S(=O)(=O)N3CCCCCC3)cc21)c1cccc(C)c1	?	-17.0%	-1.0%	4.4	23.8µM*
COc1ccc(N=C2SCC(=O)N2C)cc1	.	.	7.4%	-2.0	-21.6%
Cc1nn(CCC(=O)NNC(=O)Nc2ccccc2F)c(C)c1[N+](=O)[O-]	.	.	.	-4.5	.
Cc1[nH]n(-c2ccccc2)c(=S)c1C=Nc1cccc([N+](=O)[O-])c1	22.4µM*	10µM*	44.6%	-16.0	3.36µM*
CC(C)Oc1ccc(C(=O)Nc2ccccc2N2CCCC2)cc1	-7.7%	-6.1%	21.8%	-11.4	26.7µM*
N#CC(C#N)=C1C=C2C=C(N3CCCCCC3)CCC2CC1 (centres undefined)	-17.8%	-7.9%	6.2%	0.9	-67.3%
Cc1ccc(-n2[nH]c(C)c(N=Nc3cccc(-c4cccc(C(=O)O)c4)c3O)c2=O)cc1C	.	.	.	-8.3	.
CCCC[C@H]1C2CC(OC(=O)Nc3cc(C)cc(C)c3)C(C2)[C@H]2CCCCN21 (some centres undefined)	.	.	.	-7.2	.
Cc1ccc(C(C[N+](=O)[O-])c2c(C)[nH]n(-c3ccccc3)c2=O)cc1 (centres undefined)	44.7µM*	-2.5%	11.3%	-25.6	-27.9%
N#CN1CCC(NS(=O)(=O)c2ccc(F)cc2)C1 (centres undefined)	.	.	.	-2.8	.
O=C(CCc1nnc(-c2ccc3c(c2)OCO3)o1)NCCc1ccccc1F	?	-3.9%	?	6.2	11.9µM*
COc1ccc(NC(=O)CSc2nc(-c3ccco3)nc3cc(=O)[nH]n23)cc1	-2.1%	-0.8%	-26.8%	-1.9	.
COc1ccc2c3c(cccc13)N(C)N=C2C	-8.6%	-6.3%	?	-27.9	21.2µM*
CCOC(=O)[C@]12CCCCC/C=C\1N(CCc1ccc(Cl)cc1)C(=O)[C@H]2CC(=O)NCc1cccc(C(F)(F)F)c1	.	.	.	-2.4	.
O=C(Nc1nc(-c2ccc3c(c2)OCCO3)cs1)C1CC(=O)N(c2ccc3c(c2)OCCO3)C1 (centres undefined)	-9.9%	.	.	.	.
CC(C)(C)OC(=O)N1CCC(c2cc(=O)n3[nH]cc(C(=O)Nc4ccc(F)c(Cl)c4)c3n2)CC1	-6.0%	-11.3%	?	1.7	23.8µM*
Cc1nc(CN2CCC(c3ccccc3)CC2)cc(=O)[nH]1	?	21.8%	-0.6%	-5.2	21.2µM*
COc1cc(NC(=O)N2CCC(CN3CCCC3)CC2)cc(OC)c1OC	3.6%	-11.5%	9.6%	4.0	.
Cc1nn(Cc2ccccc2)c2c1C(c1ccc(Cl)cc1)C(C#N)=C(N)O2 (centres undefined)	?	3.1%	-0.1%	1.3	26.7µM*
CCCCCCCCCCCCCC[C@@H](O)[C@@H](O)[C@@H](N)CO	67.4%	40.1%	.	.	.
O=C(O)c1ccccc1C(=O)N1N=C2/C(=C/c3cccc([N+](=O)[O-])c3)CCCC2C1c1cccc([N+](=O)[O-])c1 (centres undefined)	-3.9%	-0.8%	-8.8%	-2.3	67µM*
CC(=O)Nc1cccc(CCc2nc3ccccc3[nH]2)c1	70.8µM*	-8.3%	?	-3.0	?
Cc1nc(Nc2cc(F)ccc2C)c2nnn(Cc3ccccc3)c2n1	?	?	25.4%	5.6	23.8µM*
CC(CC(=O)N1CCc2ccccc21)S(=O)(=O)c1ccc2c(c1)NC(=O)CO2 (centres undefined)	-9.2%	-4.3%	9.0%	2.1	26.7µM*
CC1(C)Nc2ccc(O)cc2-c2c1ssc2=S	?	-4.4%	21.1%	?	26.7µM*
SMILES	VDR inh	GCN5L2 inh	GLS inhibitor	PI4K2A block	PLK1 PBD inh
O=C(NN=C1CCCCCCC1)c1ccc(F)cc1	-20.4%	-5.8%	2.6%	3.4	18.9µM*
Cc1cc(-c2ccc(N=Nc3c(S(=O)(=O)O)cc4cc(S(=O)(=O)O)cc(N)c4c3O)c(C)c2)ccc1N=Nc1c(S(=O)(=O)O)cc2cc(S(=O)(=O)O)cc(N)c2c1O	?	11.2µM*	15.5%	.	.
O=C(c1cccc(Oc2ccccc2)c1)N1CCC(Oc2cccnc2)CC1	.	.	.	-1.8	.
CC(=O)c1ccc(S(=O)(=O)NCC(=O)N2CCN(C/C=C/c3ccccc3)CC2)cc1	-15.9%	1.2%	12.8%	-6.6	26.7µM*
COC(=O)/C=C1\SC(=NC(=O)c2ccc(-c3ccccc3)cc2)NC1=O	-9.0%	-26.3%	-0.1%	-5.8	18.9µM*
O=C(O)C1CCC(NSc2ccccc2[N+](=O)[O-])CC1 (centres undefined)	28.2µM*	-2.8%	5.5%	-24.1	2.38µM*
Cc1ccc(S(=O)(=O)CS(=O)(=O)c2ccc(C)cc2)cc1	-18.4%	.	-0.4%	5.3	-2.0%
